High-throughput results from PubChem.
Marburg entry inh = blocks Marburg virus binding to or entry into cells | Potency, µM (highest dose often 37.8 µM), for the others: at the highest dose activity change, negative = inhibition, hits mostly inhibitors | hit rate 1.8% among 300,000 | Marburg virus pseudotyped entry inhibition, cell reporter; calls by dose curve; tested in HEK293 cells
AMA1-RON2 inh = disrupts binding of P. falciparum AMA1 to RON2. Potency, µM (doses to about 58.2 µM), for the others: at the highest dose activity change, negative = inhibition, most hits filed as inhibitors. hit rate 0.2% among 360,000. AlphaScreen AMA1-biotinylated RON2 peptide binding. AID 720542;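 note: 0% = vehicle wells and -100% = peptide control; nearly all actives have a fitted effect of over 45% in size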
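AMA1 (3D7) with his tag at 25 nM final met compounds first, then biotinylated RON2 peptide at 25 nM; detection used donor plus acceptor beads, 10 µg/mL apiece, read by AlphaScreen after 30 min at room temperature.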
AmpC inh no detg = blocks E. coli AmpC beta-lactamase in detergent-free assay; AmpC nitrocefin hydrolysis, absorbance 480 nm, 0.0001% Triton; Potency, µM (highest dose often 57.1 µM), inactives show at the highest dose activity change, negative = inhibition, actives largely listed as inhibitors; hit rate 0.52% among 330,000;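 note: plate controls were no compound for no effect and no enzyme for full effect; nearly all actives have a fitted effect of over 20% in size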
Target sequence (P00811 whole entry, looked up): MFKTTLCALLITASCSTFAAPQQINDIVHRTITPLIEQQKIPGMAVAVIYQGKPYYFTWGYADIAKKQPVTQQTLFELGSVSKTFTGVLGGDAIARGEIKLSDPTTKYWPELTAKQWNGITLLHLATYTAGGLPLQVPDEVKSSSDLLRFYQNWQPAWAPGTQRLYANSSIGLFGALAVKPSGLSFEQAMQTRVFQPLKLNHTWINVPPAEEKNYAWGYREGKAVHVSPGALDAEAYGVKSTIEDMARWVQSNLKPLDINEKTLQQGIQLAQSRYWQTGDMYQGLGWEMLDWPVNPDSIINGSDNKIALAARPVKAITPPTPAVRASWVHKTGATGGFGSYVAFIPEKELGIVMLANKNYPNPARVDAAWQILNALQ
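20 mM phosphate pH 7.0 + 0.01% (detergent screen) or 0.0001% Triton X-100; 5.3 nM AmpC reagent; cpd preinc 15 min RT; nitrocefin (800 uM stock) to start; A480 q20 s × 4 min; Activity was normalised to no-enzyme and no-compound control wells.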
AmpC detergent = AmpC beta-lactamase inhibition with detergent present; AmpC hydrolysis of nitrocefin, absorbance 480 nm, 0.01% Triton; hit rate 0.041% among 370,000; Potency, µM (top dose mostly 114 µM), inactives show top-dose activity change, negative = inhibition, most hits filed as inhibitors;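 note: 0% = no-compound wells and -100% = no-enzyme wells; nearly all actives have a fitted effect of over 25% in size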
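20 mM phosphate pH 7.0 + 0.01% (detergent screen) or 0.0001% Triton X-100; 5.3 nM AmpC reagent; cpd preinc 15 min RT; nitrocefin (800 uM stock) to start; A480 q20 s × 4 min; Activity was normalised to no-enzyme and no-compound control wells.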
Lassa entry inh = blocks Lassa virus binding to or entry into cells. Lassa virus pseudotype entry inhibition, cell reporter. Potency, µM (titrated, usually from 37.9 µM), for the others: at the top dose activity change, negative = inhibition, usual class: inhibitors. hit rate 1.2% among 300,000. AID 540256; calls by dose curve; tested in HEK293 cells; note: nearly all actives have a fitted effect of over 50% in size
Numbers without * were called inactive; ? = inconclusive; · = not tested or not shown; ! = repeats disagree; [ ] = dose if it differs, or a comment. Rows were chosen to be rich in hits. Some 2.3% of all compounds tested hit in one or more screens of this group. Unless noted, calls come from the whole dose curve; as a rule, active = well fitted curve in the direction sought with a large enough effect; inconclusive = small, poorly fitted or top-dose-only effect, or another doubt; inactive = no such curve, though single readings can be large; an effect the other way counts as inactive or inconclusive. Unless noted, % is set by controls: 0 for no effect and ±100 for the full control effect; potency is the fitted concentration of half-maximal effect.

SMILES | Marburg entry inh | AMA1-RON2 inh | AmpC inh no detg | AmpC detergent | Lassa entry inh
CCOC(=O)c1c(C)nc2sc(C(=O)Nc3ccc(OC)cc3)c(N)c2c1-c1ccc(OC)cc1 | ? | -12% | -11% | -2% | ?
Fc1ccc(Nc2ncnc3sc4c(c23)CCC4)cc1 | 2% | 9% | 0.32µM* | 0% | ·
COc1ccc2nc(C)cc(SCC(=O)N/N=C/c3cccc4ccccc34)c2c1 | ? | -12% | -19% | -6% | 13µM*
CCCCCCCCn1ccc(=N)cc1 | ? | -16% | -2% | 1% | ?
COc1ccccc1N(CC(=O)N1CCCCCC1)S(=O)(=O)c1ccc(C)cc1 | ? | 0% | 71% | 1% | -21%
Cc1nc(-c2ccc(C(=O)Nc3cccc(F)c3)cc2)cs1 | 5µM* | 12% | 64% | -17% | ?
CC(C)COc1ccc(C(=O)Nc2onc3c2CCCC3)cc1 | ? | · | · | 15% | ?
Cc1cccc(CS(=O)(=O)CC2Nc3ccc(C(=O)NCc4ccccc4Cl)cc3NC2=O)c1 (stereo not given) | · | · | · | 3% | -15%[46.1 µM]
c1ccc(-c2ncc3c(ccc4ccccc43)n2)cc1 | ? | -5% | -11% | ? | 3.5µM*
Cc1nnc(Sc2cc(NCCCO)c([N+](=O)[O-])c3nonc23)s1 | -6%[46.1 µM] | 1% | 28µM* | ? | ?
COc1ccc(NC(=O)/C(Cl)=C(/Cl)S(=O)(=O)Cc2ccc(C)cc2)cn1 | 4.5µM* | 10% | -11% | ? | 14µM*
Cc1cc(N2C(=O)C(=O)/C(=C(\O)c3ccc(F)cc3)[C@@H]2c2ccc(F)cc2)no1 | 2% | · | · | · | ·
CNCCCC12CCC(c3ccccc31)c1ccccc12 | 4.6µM* | -2% | 49% | ? | 16µM*
Cc1cccnc1Nc1nc(-c2ccccc2)cs1 | · | 0% | -19% | 6% | ·
COc1ccc(N2c3ccccc3CN(Cc3ccccc3)CC2Cc2cc(OC)c(OC)c(OC)c2)cc1 (stereo not given) | · | 11µM* | · | · | ·
NS(=O)(=O)c1cccc(NC(=O)CSc2nc3nc(-c4cccs4)cc(C(F)(F)F)c3c(=O)[nH]2)c1 | -1% | 18% | 16µM* | -2% | ·
CCN(CC)c1nc(-c2ccccn2)nc(-c2ccccc2)c1C#N | 6.3µM* | 45% | -7% | -13% | ?
Cc1ccc(S(=O)(=O)NNC(=O)C(=O)NNc2ccccn2)cc1 | -6% | 32µM* | -8% | -4% | -21%
CC(Oc1ccccc1F)C(=O)N1CCC(c2nc3ccccc3o2)CC1 (stereo not given) | 30%[46.1 µM] | · | · | 1% | -28%[46.1 µM]
C/C(=N\NC(=O)c1ccc(Cl)c(Cl)c1)c1ccccn1 | ? | 60% | -13% | -7% | 5.6µM*
O=C1[C@@H]2CC=C(Cl)C[C@H]2C(=O)N1CNc1ccccn1 | 8% | · | · | · | ·
CN(c1cccc(NC(=O)CN(c2ccc(Cl)c(Cl)c2)S(=O)(=O)c2ccccc2)c1)S(C)(=O)=O | ? | 2% | -18% | -7% | ?
O=C(NN=Cc1ccccc1OC(F)F)c1ccc(NS(=O)(=O)c2cccs2)cc1 | -13% | 70% | 16µM* | · | 7%
COC(=O)c1ccc(CN2C(=O)[C@@]3(CC(C)=C[C@@H](COc4ccccc4)O3)c3ccccc32)cc1 | 21%[14.2 µM] | · | · | · | ·
CS(=O)(=O)CCNCc1nc(-c2ccc3ncnc(Nc4ccc(F)c(Cl)c4)c3c2)cs1 | · | · | · | · | -15%
SMILES | Marburg entry inh | AMA1-RON2 inh | AmpC inh no detg | AmpC detergent | Lassa entry inh
Cc1cc(=O)[nH]c(SCC(=O)Nc2ccc(Br)cn2)n1 | 4% | -1% | 1.3µM* | 4% | -1%
O=C1N=C(N2CCOCC2)S/C1=C/c1ccc(-c2ccc(F)cc2)o1 | 2.5µM* | 19% | 1% | -7% | ?
COc1ccc(F)cc1C(=O)C1CCCN(Cc2cnc(C)s2)C1 (stereo not given) | · | 2% | 4% | 4% | ·
CN(C)S(=O)(=O)Oc1cccc(C(=O)Nc2ccccc2Cl)c1 | 31% | 4% | -13% | -10% | -11%
Cc1nn(-c2ccc3nnc(C)n3n2)c(C)c1CCC(=O)Nc1ccc(OC(F)(F)F)cc1 | · | · | · | 2% | ?
CCOC(=O)c1oc2ccc(CNC3CCCCC3)c(Cl)c2c1C | 7.3µM* | -14% | -5% | -1% | ?
O=C(O)[C@H]1CC(=O)N(Cc2cccs2)C1 | 9% | · | · | · | ·
CCOC(=O)N1CCN(C(=O)CSc2nc3ccccc3c(=O)n2-c2ccccc2)CC1 | -28% | -2% | 52% | -5% | 8.9µM*
COc1ccc(NC(=O)Cn2nnc(-c3ccccc3NC(=O)c3cccs3)n2)cc1 | ? | 1% | -23% | ? | ?
Cc1ccc(NC(=O)CSc2nnc3c(n2)[nH]c2ccccc23)cc1 | 2%[46.1 µM] | -5% | -3% | ? | 2%[46.1 µM]
O=C(O)CNC(=O)[C@@H](CS)Cc1ccccc1 | 4% | · | · | · | ·
COc1ccc2c(C)c(Cl)c(=O)oc2c1 | 4% | -12% | -8% | -15% | -5%
O=C(CC1SC(=O)N(c2ccccc2)C1=O)Nc1ccc(Br)cc1 (stereo not given) | 1% | 77% | 8.9µM* | -6% | 3%
Cc1ccc(S(=O)(=O)NC(=O)Nc2nnc(C3CC3)s2)cc1 | 14% | 24% | 4.5µM* | 2% | -5%
CC(C)(C)c1ccc(/C=C/C(=O)NC2=NCCS2)cc1 | -27% | -3% | -22% | -14% | 14µM*
N#Cc1nc(-c2ccc(F)cc2)oc1NCc1cccc2c1OCO2 | 10% | 0% | -19% | -10% | 13%
CC(=NNC(=S)N1CC2CCC(CC2)C1)c1cnccn1 | ? | -2% | · | · | 0.28µM*
Cc1cc(NC(=O)C2CCN(S(=O)(=O)c3cccc4nsnc34)CC2)ccc1Br | -7%[46.1 µM] | · | · | 3% | 21%[46.1 µM]
O=C(CN1CCOCC1)Nc1ncc(Cc2cccc(Cl)c2)s1 | 7% | 16% | 64% | -11% | -19%
Cc1ccc(S(=O)(=O)ON2C(=O)c3cccc4cccc(c34)C2=O)cc1 | 3% | 5% | -15% | ? | -16%
Cc1nc2sc(C(N)=O)c(N)c2c(-c2ccc(Br)cc2)c1C(=O)Nc1ccc(Cl)cc1 | ? | · | · | 0% | ?
